Data on three compounds can be found in PubChem BioAssay (EPA / NIEHS).

The term AC50 denotes the concentration at which the activity in the assay is half-maximal.

Common to all, as to details: mRNA level, 48 h; actives raise or lower the signal
Read-out in experiment [1]: Lipoprotein lipase (LPL), LPL (gene 4023)
Put plainly: LTEA_HepaRG_LPL: Life Technologies and Expression Analysis (LTEA) Assay for Lipoprotein lipase (LPL) using HepaRG (AID 2283515). A digest of the protocol: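 Differentiated HepaRG cells, plated 48 h, then exposed 48 h in serum-free induction medium to 8 concentrations (top 100 uM, half-log steps) in 0.5% DMSO, duplicate. LPL mRNA measured by qRT-PCR, normalized to ACTB, GAPDH and POLR2A.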

Read-out in experiment [2]: MicroRNA 122 (MIR122), gene 406906
The experiment can be described thus: LTEA_HepaRG_MIR122: Life Technologies and Expression Analysis (LTEA) Assay for MicroRNA 122 (MIR122) using HepaRG (AID 2283516). Further: the transcript read is the microRNA miR-122. The procedure, abridged:
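Differentiated human HepaRG cells in serum-free induction medium exposed 48 h to 8 half-log concentrations from 100 uM in 0.5% DMSO, duplicate. MIR122 quantified by Fluidigm TaqMan qRT-PCR, normalised to ACTB, GAPDH, POLR2A; fold change fitted bidirectionally versus DMSO.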

Read-out in experiment [3]: matrix metalloproteinase-10 (MMP10), MMP10 (gene 4319)
Put plainly: LTEA_HepaRG_MMP10: Life Technologies and Expression Analysis (LTEA) Assay for matrix metalloproteinase-10 (MMP10) using HepaRG (AID 2283517). The procedure, abridged: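 Differentiated HepaRG cells in serum-free induction medium exposed 48 h in duplicate to 8-point half-log series up to 100 uM in 0.5% DMSO. mRNA quantified by qRT-PCR, normalised to ACTB, GAPDH, POLR2A; bidirectional fit versus DMSO.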

Read-out in another experiment: MYC, MYC (gene 4609)
The experiment can be described thus: LTEA_HepaRG_MYC: Life Technologies and Expression Analysis (LTEA) Assay for MYC using HepaRG (AID 2283518). A digest of the protocol: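 Differentiated human HepaRG cells, plated 48 h then switched to serum-free induction medium, were exposed in duplicate for 48 h to 8-point half-log series up to 100 uM in 0.5% DMSO. MYC mRNA measured by qRT-PCR, normalized to ACTB/GAPDH/POLR2A.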

Read-out in experiment [4]: matrix metalloproteinase-3 (MMP3), MMP3 (gene 4314)
The experiment can be described thus: LTEA_HepaRG_MMP3: Life Technologies and Expression Analysis (LTEA) Assay for matrix metalloproteinase-3 (MMP3) using HepaRG (AID 2283519). The procedure, abridged:
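HepaRG cells (~100,000/well) in serum-free induction medium were dosed in duplicate for 48 h with an 8-point half-log series from 100 uM, 0.5% DMSO. MMP3 mRNA was quantified by Fluidigm TaqMan qRT-PCR, normalized to three housekeeping genes.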

Read-out in experiment [5]: Paternally Expressed 10 (PEG10), PEG10 (gene 23089)
The experiment can be described thus: LTEA_HepaRG_PEG10: Life Technologies and Expression Analysis (LTEA) Assay for Paternally Expressed 10 (PEG10) using HepaRG (AID 2283520). A digest of the protocol:
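Differentiated HepaRG cells exposed 48 h in serum-free induction medium to eight half-log concentrations topping at 100 uM, 0.5% DMSO, in duplicate. PEG10 mRNA quantified by TaqMan qRT-PCR, normalized to ACTB, GAPDH and POLR2A; bidirectional fit versus DMSO.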

Read-out in experiment [6]: Nuclear factor NF-kappa-B p105 subunit (Homo sapiens) (UniProt P19838)
The experiment can be described thus: LTEA_HepaRG_NFKB1: Life Technologies and Expression Analysis (LTEA) Assay for Nuclear Factor Kappa B Subunit 1 (NFKB1) using HepaRG (AID 2283521).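 Further: TaqMan qRT-PCR transcript normalised to ACTB GAPDH and POLR2A housekeeping genes.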 A digest of the protocol: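 Differentiated human HepaRG cells in serum-free induction medium with 0.5% DMSO were exposed for 48 h to eight half-log concentrations, top 100 uM, in duplicate. NFKB1 mRNA measured by Fluidigm TaqMan qRT-PCR, normalised to ACTB, GAPDH and POLR2A; bidirectional fit versus DMSO.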

Read-out in experiment [7]: Protein phosphatase 2A (PPP2R4), PTPA (gene 5524)
The experiment can be described thus: LTEA_HepaRG_PPP2R4: Life Technologies and Expression Analysis (LTEA) Assay for Protein phosphatase 2A (PPP2R4) using HepaRG (AID 2283522). The procedure, abridged: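 Differentiated human HepaRG cells in serum-free induction medium were exposed 48 h to 8 concentrations (top 100 µM, half-log steps, duplicate) in 0.5% DMSO. PPP2R4 mRNA was measured by TaqMan qRT-PCR, normalised to ACTB, GAPDH and POLR2A, and fitted bidirectionally versus DMSO.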

Read-out in experiment [8]: Phosphatase and tensin (PTEN), PTEN (gene 5728)
The experiment can be described thus: LTEA_HepaRG_PTEN: Life Technologies and Expression Analysis (LTEA) Assay for Phosphatase and tensin (PTEN) using HepaRG (AID 2283523). The procedure, abridged:
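HepaRG cells, 48 h after plating, exposed in duplicate for 48 h in serum-free induction medium to 8 half-log concentrations up to 100 uM (0.5% DMSO). PTEN mRNA by qRT-PCR, normalized to ACTB, GAPDH, POLR2A; bidirectional fit versus DMSO.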

Read-out in experiment [9]: solute carrier (SLC22A1), SLC22A1 (gene 6580)
Put plainly: LTEA_HepaRG_SLC22A1: Life Technologies and Expression Analysis (LTEA) Assay for solute carrier (SLC22A1) using HepaRG (AID 2283524). A digest of the protocol: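 Differentiated human HepaRG cells in serum-free induction medium, exposed 48 h in duplicate to 8-point half-log series from 100 µM top in 0.5% DMSO. SLC22A1 mRNA by TaqMan qRT-PCR normalized to ACTB, GAPDH, POLR2A; bidirectional fit versus DMSO.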

Read-out in experiment [10]: Pyruvate Dehydrogenase Kinase 4 (PDK4), PDK4 (gene 5166)
Put plainly: LTEA_HepaRG_PDK4: Life Technologies and Expression Analysis (LTEA) Assay for Pyruvate Dehydrogenase Kinase 4 (PDK4) using HepaRG (AID 2283525). The procedure, abridged: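 HepaRG cells plated 48 h, then switched to serum-free induction medium and exposed in duplicate for 48 h to 8 half-log concentrations from 100 uM in 0.5% DMSO. PDK4 mRNA measured by qRT-PCR, normalized to ACTB, GAPDH and POLR2A; bidirectional fit versus DMSO.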

Read-out in experiment [11]: NAD(P)H dehydrogenase [quinone] 1 (NQO1), NQO1 (gene 1728)
Put plainly: LTEA_HepaRG_NQO1: Life Technologies and Expression Analysis (LTEA) Assay for NAD(P)H dehydrogenase [quinone] 1 (NQO1) using HepaRG (AID 2283526). The procedure, abridged:
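Differentiated human HepaRG cells in serum-free induction medium, dosed in duplicate for 48 h at 8 half-log concentrations up to 100 uM in 0.5% DMSO. NQO1 mRNA by qRT-PCR normalized to ACTB, GAPDH, POLR2A; bidirectional fit versus DMSO baseline.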

Read-out in experiment [12]: Nuclear factor erythroid 2-related factor 2 (Homo sapiens) (UniProt Q16236)
Put plainly: LTEA_HepaRG_NFE2L2: Life Technologies and Expression Analysis (LTEA) Assay for Nuclear factor erythroid 2-related factor 2 (NFE2L2) Transcription Factor using HepaRG (AID 2283527).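 On outcome: TaqMan qRT-PCR transcript level normalised to ACTB GAPDH and POLR2A housekeeping genes.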 The procedure, abridged: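 Differentiated human HepaRG cells, serum-free induction medium, exposed 48 h in duplicate to eight half-log concentrations up to 100 uM in 0.5% DMSO. NFE2L2 mRNA by Fluidigm TaqMan qRT-PCR, normalised to ACTB, GAPDH, POLR2A; bidirectional change versus DMSO.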

Read-out in experiment [13]: succinate dehydrogenase complex iron sulfur subunit B (SDHB), SDHB (gene 6390)
Put plainly: LTEA_HepaRG_SDHB: Life Technologies and Expression Analysis (LTEA) Assay for succinate dehydrogenase complex iron sulfur subunit B (SDHB) using HepaRG (AID 2283528). A digest of the protocol: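 HepaRG cells (~100,000/well, plated 48 h) exposed in duplicate for 48 h in serum-free induction medium to 8-point half-log series from 100 uM in 0.5% DMSO; mRNA by qRT-PCR normalised to ACTB, GAPDH, POLR2A; bidirectional fit versus DMSO.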

Read-out in experiment [14]: Signal transducer and activator of transcription 3 (Homo sapiens) (UniProt P40763)
The experiment can be described thus: LTEA_HepaRG_STAT3: Life Technologies and Expression Analysis (LTEA) Assay for Signal transducer and activator of transcription (STAT3) using HepaRG (AID 2283529). The procedure, abridged:
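Differentiated HepaRG cells, serum-free induction medium, dosed 48 h in duplicate, 8 half-log concentrations from 100 uM in 0.5% DMSO. STAT3 mRNA by qRT-PCR, normalised to ACTB, GAPDH, POLR2A; bidirectional fit versus DMSO.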

Read-out in experiment [15]: solute carrier (SLCO1B1), SLCO1B1 (gene 10599)
The experiment can be described thus: LTEA_HepaRG_SLCO1B1: Life Technologies and Expression Analysis (LTEA) Assay for solute carrier (SLCO1B1) using HepaRG (AID 2283530). A digest of the protocol: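 Differentiated human HepaRG cells, plated 48 h, switched to serum-free induction medium and exposed in duplicate for 48 h to 8 half-log concentrations (top 100 uM) in 0.5% DMSO. SLCO1B1 mRNA by TaqMan qRT-PCR, normalized to ACTB/GAPDH/POLR2A.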

Read-out in experiment [16]: sulfotransferase 2A1 (SULT2A1), SULT2A1 (gene 6822)
Put plainly: LTEA_HepaRG_SULT2A1: Life Technologies and Expression Analysis (LTEA) Assay for sulfotransferase 2A1 (SULT2A1) using HepaRG (AID 2283531). A digest of the protocol:
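Differentiated human HepaRG cells in serum-free induction medium were exposed for 48 h to eight half-log concentrations (top 100 uM, 0.5% DMSO). SULT2A1 mRNA was measured by qRT-PCR, normalized to ACTB, GAPDH and POLR2A, and fitted bidirectionally against DMSO.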

Read-out in experiment [17]: Transforming Growth Factor (TGFA), TGFA (gene 7039)
Put plainly: LTEA_HepaRG_TGFA: Life Technologies and Expression Analysis (LTEA) Assay for Transforming Growth Factor (TGFA) using HepaRG (AID 2283532). A digest of the protocol:
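Differentiated HepaRG cells exposed 48 hours in serum-free induction medium, 0.5% DMSO vehicle, 8-point half-log series from 100 uM, in duplicate. TGFA mRNA by TaqMan qRT-PCR, normalised to ACTB, GAPDH, POLR2A; bidirectional fit versus DMSO.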

Read-out in experiment [18]: Transforming Growth Factor (TGFB1), TGFB1 (gene 7040)
The experiment can be described thus: LTEA_HepaRG_TGFB1: Life Technologies and Expression Analysis (LTEA) Assay for Transforming Growth Factor (TGFB1) Transporter using HepaRG (AID 2283533). A digest of the protocol: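 Differentiated human HepaRG cells in serum-free induction medium were exposed in duplicate for 48 h to eight concentrations (top 100 uM, half-log steps, 0.5% DMSO). TGFB1 mRNA was quantified by qRT-PCR, normalized to ACTB, GAPDH, POLR2A, and fitted bidirectionally against DMSO.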

Read-out in a further experiment: TIMP1, TIMP1 (gene 7076)
Put plainly: LTEA_HepaRG_TIMP1: Life Technologies and Expression Analysis (LTEA) Assay for TIMP1 using HepaRG (AID 2283534).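 Further: TaqMan qRT-PCR signal normalized to ACTB GAPDH and POLR2A housekeeping genes.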 The procedure, abridged:
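Differentiated human HepaRG cells in serum-free induction medium were exposed 48 h to chemicals (8 half-log concentrations, top 100 uM, 0.5% DMSO). TIMP1 mRNA was quantified by TaqMan qRT-PCR, normalized to ACTB/GAPDH/POLR2A; bidirectional fit versus DMSO.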

Structures are written as SMILES. Active and inactive are the calls of the source. How the source made its calls: active means hit-call score of the fitted dose curve at least 0.9, where 1 is the maximum; inactive means score below 0.9.

Chain of Nuclear factor NF-kappa-B p105 subunit (Homo sapiens) (P19838 whole entry, looked up): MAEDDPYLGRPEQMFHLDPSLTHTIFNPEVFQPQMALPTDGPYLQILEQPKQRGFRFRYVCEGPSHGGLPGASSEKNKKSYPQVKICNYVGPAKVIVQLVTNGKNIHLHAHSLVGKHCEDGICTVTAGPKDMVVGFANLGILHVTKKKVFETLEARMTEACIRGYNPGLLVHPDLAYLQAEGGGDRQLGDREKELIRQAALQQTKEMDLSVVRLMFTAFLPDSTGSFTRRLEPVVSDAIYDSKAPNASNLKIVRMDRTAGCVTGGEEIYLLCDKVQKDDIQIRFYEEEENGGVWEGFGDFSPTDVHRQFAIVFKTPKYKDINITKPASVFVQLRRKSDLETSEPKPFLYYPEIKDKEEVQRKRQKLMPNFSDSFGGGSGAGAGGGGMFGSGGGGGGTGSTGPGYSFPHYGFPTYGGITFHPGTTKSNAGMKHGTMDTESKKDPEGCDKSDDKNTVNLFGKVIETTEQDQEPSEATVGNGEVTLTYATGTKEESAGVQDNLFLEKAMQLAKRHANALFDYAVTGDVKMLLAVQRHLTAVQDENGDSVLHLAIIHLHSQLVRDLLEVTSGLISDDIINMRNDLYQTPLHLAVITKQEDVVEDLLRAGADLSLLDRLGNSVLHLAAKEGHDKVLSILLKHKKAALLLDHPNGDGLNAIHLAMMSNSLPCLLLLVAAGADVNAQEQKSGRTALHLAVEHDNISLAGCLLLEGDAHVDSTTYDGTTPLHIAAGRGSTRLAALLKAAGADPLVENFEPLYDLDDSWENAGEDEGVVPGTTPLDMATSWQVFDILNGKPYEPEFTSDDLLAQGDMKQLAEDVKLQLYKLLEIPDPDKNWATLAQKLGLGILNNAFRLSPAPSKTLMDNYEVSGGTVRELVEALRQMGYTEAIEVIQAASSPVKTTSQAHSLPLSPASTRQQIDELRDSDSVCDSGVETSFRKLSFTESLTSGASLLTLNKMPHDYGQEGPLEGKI
Chain of Nuclear factor erythroid 2-related factor 2 (Homo sapiens) (Q16236 whole entry, looked up): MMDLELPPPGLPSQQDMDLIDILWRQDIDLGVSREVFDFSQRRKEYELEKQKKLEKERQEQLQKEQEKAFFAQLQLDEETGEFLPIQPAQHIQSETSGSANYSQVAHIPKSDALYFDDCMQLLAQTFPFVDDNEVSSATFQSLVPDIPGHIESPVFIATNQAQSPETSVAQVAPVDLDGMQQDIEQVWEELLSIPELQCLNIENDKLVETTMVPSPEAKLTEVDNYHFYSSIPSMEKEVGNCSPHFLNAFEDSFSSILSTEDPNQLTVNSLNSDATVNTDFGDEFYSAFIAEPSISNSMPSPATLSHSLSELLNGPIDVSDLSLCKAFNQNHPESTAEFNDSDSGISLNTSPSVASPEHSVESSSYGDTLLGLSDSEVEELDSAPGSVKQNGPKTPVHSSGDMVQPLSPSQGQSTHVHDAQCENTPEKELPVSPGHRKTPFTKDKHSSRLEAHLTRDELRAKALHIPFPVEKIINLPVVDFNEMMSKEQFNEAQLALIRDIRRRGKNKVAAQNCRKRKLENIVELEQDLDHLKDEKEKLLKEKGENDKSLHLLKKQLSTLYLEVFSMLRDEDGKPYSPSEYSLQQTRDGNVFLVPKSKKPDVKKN
Chain of Signal transducer and activator of transcription 3 (Homo sapiens) (P40763 whole entry, looked up): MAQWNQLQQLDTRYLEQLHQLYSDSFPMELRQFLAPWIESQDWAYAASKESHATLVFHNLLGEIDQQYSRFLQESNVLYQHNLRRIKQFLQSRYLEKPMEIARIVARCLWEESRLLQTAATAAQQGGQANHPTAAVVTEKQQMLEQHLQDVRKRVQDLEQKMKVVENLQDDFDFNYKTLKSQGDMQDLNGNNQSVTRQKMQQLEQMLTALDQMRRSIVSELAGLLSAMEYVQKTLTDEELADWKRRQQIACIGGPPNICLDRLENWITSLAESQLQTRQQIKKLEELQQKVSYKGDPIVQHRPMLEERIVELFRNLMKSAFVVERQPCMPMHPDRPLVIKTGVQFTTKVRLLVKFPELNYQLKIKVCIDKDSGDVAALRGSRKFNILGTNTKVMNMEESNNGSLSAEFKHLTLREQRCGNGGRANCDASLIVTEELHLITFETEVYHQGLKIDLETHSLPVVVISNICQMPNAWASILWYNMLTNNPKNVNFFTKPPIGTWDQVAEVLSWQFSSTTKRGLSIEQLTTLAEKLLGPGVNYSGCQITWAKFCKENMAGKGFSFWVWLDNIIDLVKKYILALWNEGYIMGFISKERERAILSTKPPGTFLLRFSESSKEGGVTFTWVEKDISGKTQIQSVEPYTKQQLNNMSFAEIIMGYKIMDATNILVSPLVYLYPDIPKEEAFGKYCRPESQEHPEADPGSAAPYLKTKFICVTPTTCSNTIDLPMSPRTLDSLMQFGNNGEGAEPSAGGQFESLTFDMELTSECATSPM

In the case of `CNC(=S)S`, the outcome in experiment [1] was “inactive”; in [2], “inactive”; in experiment [3], “inactive”; in the experiment with MYC, MYC (gene 4609), “inactive”; in experiment [4], “inactive”; in [5] it was “inactive”. For the same compound, the result in [6], in experiment [7], in experiment [8], in experiment [9], in experiment [10] and in experiment [11] was inactive. Moreover, the compound was called inactive in experiment [12], in experiment [13], in experiment [14], in experiment [15], in experiment [16] and in experiment [17]. In addition, the outcome in [18] is “inactive”; with TIMP1, TIMP1 (gene 7076), “inactive”.
For the compound `CCCCC(CC)COC(=O)c1ccccc1C(=O)OCC(CC)CCCC` (stereo not given), the outcome in [1] was “inactive”; in [2], “inactive”; in [3], “inactive”; in the experiment with MYC, MYC (gene 4609) it was “inactive”; in [4] it was “inactive”; in [5] it was “inactive”. Also, the call in [6], in experiment [7], in experiment [8], in [9], in experiment [10] and in [11] was inactive. The outcome in experiment [12], in [13], in [14], in experiment [15], in experiment [16] and in experiment [17] was inactive. Further, the outcome in [18] was “inactive”; with TIMP1, TIMP1 (gene 7076), “inactive”.
As to `COc1ccc(C(c2ccc(OC)cc2)C(Cl)(Cl)Cl)cc1`, the AC50 in experiment [1] was 76.6 µM (active); in experiment [2], 79.4 µM (active); in the experiment with MYC, MYC (gene 4609) it was 49.8 µM (active); in [9] it was 84.8 µM (active); in experiment [12], 12.7 µM (active); in [13], 33.2 µM (active). For the same compound, the result in experiment [3], in experiment [4], in experiment [5], in [6], in experiment [7] and in [8] was inactive. Besides, the outcome in [10], in experiment [11], in experiment [14], in experiment [15], in [16] and in [17] was inactive. The outcome was “inactive” in [18] and “inactive” with TIMP1, TIMP1 (gene 7076).
